Source: PubChem (several laboratories)
NRP1-CendR mod = alters CendR peptide binding to human NRP-1; 360,000 tested, 0.85% active; FAM-RPARPAR peptide binding to NRP-1, fluorescence polarization; inhibition, % at 25 µM; AID 602438;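 active means inhibition or corrected inhibition above about 18%, plus a signal ratio from 0.5 to 1.5, limit read from the data, passing the limit was not always enough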
CRFBP-R2 block = CRF-BP/CRF-R2 complex antagonism. AID 588475. inhibition, % at 11.8 µM. 350,000 tested, 0.59% active. HEK293 CRF-R2/CRF-BP, CRF-induced calcium fluorescence;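 active means inhibition of the ligand-induced calcium signal above about 50% at the single tested concentration, limit read from the data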
Myeloid diff 2 = myeloid differentiation induction; AID 624256; calls only at 10 µM; ER-HoxA9 myeloid progenitors, lysozyme-GFP differentiation, flow cytometry; 360,000 tested, 1% active;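 active means normalized GFP-positive differentiation at or above the plate's own cutoff, the solvent-only control mean plus 3 SD; inconclusive means no clear call, values can overlap the other calls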;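 further: cells exposed to compound for four days before flow analysis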
FAS TE block = FAS thioesterase (human) inhibition; recombinant FAS-TE, OMFH fluorogenic substrate, fluorescence endpoint; inhibition, % at 15 µM; 360,000 tested, 0.67% active; AID 602261;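 active means compounds whose normalised, plate-corrected inhibition of enzyme fluorescence in the single-dose primary screen is 50% or more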;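 further: 0% = DMSO with enzyme and 100% = substrate without enzyme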
NadD inh = inhibitors of Staphylococcus aureus NadD. purified NadD enzyme, colorimetric absorbance read-out. inhibition, % at 20 µM. 360,000 tested, 0.78% active. AID 602399; in the data active means inhibition above about 26%
The depositor's hits bear a star. Sampled rows, rich in hits. Any-hit rate of the full collection: about 3.6%.

For O=C(Nc1ccc2c(c1)OCCO2)c1ccc(Br)c(S(=O)(=O)N2CCOCC2)c1 the results were NRP1-CendR mod -1, CRFBP-R2 block -2, Myeloid diff 2 inactive, FAS TE block 8 and NadD inh -4.
CN(CC(=O)Nc1ccc(F)cc1)C(=O)COC(=O)CCN1C(=O)C2CC=CCC2C1=O (stereo not drawn) was read as NRP1-CendR mod 6, CRFBP-R2 block 0, Myeloid diff 2 inactive, FAS TE block -4 and NadD inh -5.
For CNC(C)c1cc(OC)ccc1OC (stereo not drawn) the results were NRP1-CendR mod -10, CRFBP-R2 block 0, Myeloid diff 2 inactive, FAS TE block -7 and NadD inh -1.
For O=C(NCCCCCCNC(=O)N1CCCCCC1)N1CCCCCC1 the results were NRP1-CendR mod -12, CRFBP-R2 block 76*, Myeloid diff 2 inactive, FAS TE block -5 and NadD inh 0.
`COc1ccc(CCn2c(C)cc3c(c2=O)C(c2ccncc2)C(C#N)=C(N)O3)cc1OC` (stereo not drawn) gave NRP1-CendR mod 19*, CRFBP-R2 block 2, Myeloid diff 2 inactive, FAS TE block -8 and NadD inh 2.
`Clc1ccc(CONc2ncnc3nonc23)c(Cl)c1` gave NRP1-CendR mod 10, CRFBP-R2 block 26, Myeloid diff 2 inactive, FAS TE block 25 and NadD inh -9.
Screening CC1(C)CC(=O)C(C=Nc2ccc(N)cc2)=C(O)C1 returned NRP1-CendR mod -1, CRFBP-R2 block 4, Myeloid diff 2 active, FAS TE block -5 and NadD inh 5.
Screening CC(NC(=O)COC(=O)C1(C)CC1(Cl)Cl)c1ccccc1 (stereo not drawn) returned NRP1-CendR mod -14, CRFBP-R2 block 54*, Myeloid diff 2 inactive, FAS TE block -6 and NadD inh 4.
Screening O=C(Nc1nc(-c2ccccn2)cs1)c1ccc(F)c(S(=O)(=O)N2CCOCC2)c1 returned NRP1-CendR mod -4, CRFBP-R2 block 2, Myeloid diff 2 inconclusive, FAS TE block 37 and NadD inh 21.
For COCCNC(=O)[C@@H]1CCCN1S(=O)(=O)c1cccc2cccnc12 the results were NRP1-CendR mod 7, CRFBP-R2 block 0, Myeloid diff 2 inactive, FAS TE block -3 and NadD inh -2.
For C#CCOCCOCCOCCNc1nc(N2CCN(C(=O)CCCCCCCCCCNC(=O)Cn3cc(CCCCCN)nn3)CC2)nc(N2CCN(C(=O)CCCCCCCCCCNC(=O)[C@@H](CCC(=O)O)n3cc(CCCCCN)nn3)CC2)n1 the results were NRP1-CendR mod 21*, CRFBP-R2 block -1, Myeloid diff 2 inactive, FAS TE block -10 and NadD inh 10.
`COc1ccc(C(=O)COC(=O)CCNS(=O)(=O)c2ccccc2)cc1Br` gave NRP1-CendR mod 10, CRFBP-R2 block -28, Myeloid diff 2 inactive, FAS TE block 7 and NadD inh -8.
For O=C(Nc1ccccc1SCC1CSc2nc3ccccc3c(=O)n21)c1ccccc1 (stereo not drawn) the results were NRP1-CendR mod -9, CRFBP-R2 block 67*, Myeloid diff 2 inactive, FAS TE block -8 and NadD inh 0.
`COc1ccc2[nH]c3c(=O)n(CCCCCC(=O)NCCC(C)C)c(=S)[nH]c3c2c1` gave NRP1-CendR mod 12, CRFBP-R2 block 5, Myeloid diff 2 inactive, FAS TE block -5 and NadD inh 6.
For O=C(COc1ccc(Cl)cc1Br)NCC(c1ccco1)N1CCCC1 (stereo not drawn) the results were NRP1-CendR mod -11, CRFBP-R2 block -12, Myeloid diff 2 inactive, FAS TE block 8 and NadD inh 15.
For COc1ccc2cc(C#N)c(SCC(=O)NNC(=O)Cc3ccccc3)nc2c1 the results were NRP1-CendR mod -11, CRFBP-R2 block 13, Myeloid diff 2 inactive, FAS TE block -4 and NadD inh 11.
Screening COc1ccc(CNC(=O)Cn2ccc(NC(=O)OCc3ccccc3)nc2=O)cc1 returned NRP1-CendR mod 38*, CRFBP-R2 block -2, Myeloid diff 2 inactive, FAS TE block -16 and NadD inh 1.
CC1(C(=O)NC2CCCC2)CCC(=O)N1C1CCN(Cc2ccccc2)CC1 (stereo not drawn) was read as NRP1-CendR mod 7, Myeloid diff 2 inactive, FAS TE block -3 and NadD inh -6.
COc1ccc(-c2csc(C(O)c3ccccc3)n2)cn1 (stereo not drawn) was read as NRP1-CendR mod -2, Myeloid diff 2 inactive, FAS TE block -7 and NadD inh -5.
For CCOC(=O)N(C)C[C@@H]1OCc2cnnn2CCCC(=O)N([C@H](C)CO)C[C@@H]1C the results were NRP1-CendR mod -4, CRFBP-R2 block 19, Myeloid diff 2 inactive, FAS TE block -7 and NadD inh 6.
For CC(=O)N1CCN(c2nc3ccc(Br)cc3s2)CC1 the results were NRP1-CendR mod 10, CRFBP-R2 block 3, Myeloid diff 2 inactive, FAS TE block -3 and NadD inh -2.
`Cc1ccccc1NC(=O)CCC(=O)OCC(=O)c1ccc(-c2ccccc2)cc1` gave NRP1-CendR mod 27*, CRFBP-R2 block 16, Myeloid diff 2 inactive, FAS TE block -2 and NadD inh 7.
COC(=O)C1=CN(c2ccc3c(c2)OCO3)C(N)=C(C#N)C1c1ccccc1 (stereo not drawn) was read as NRP1-CendR mod 15 and Myeloid diff 2 active.
For CN(Cc1nc(-c2ccccn2)no1)S(=O)(=O)c1ccc(Br)cc1 the results were NRP1-CendR mod 28*, CRFBP-R2 block 0, Myeloid diff 2 inactive, FAS TE block -2 and NadD inh -8.
`Cc1ccc(NC(=O)c2cc3ccccc3oc2=N)cc1` gave NRP1-CendR mod 5, CRFBP-R2 block 0, Myeloid diff 2 inactive, FAS TE block -3 and NadD inh 1.
Screening CCCc1c(-c2ccc(F)cc2)ncn1Cc1ccccc1OC returned NRP1-CendR mod 22*, Myeloid diff 2 inactive, FAS TE block 13 and NadD inh 0.
O=C(CCN1C(=O)/C(=C\c2ccco2)SC1=S)Nc1ccc(C(=O)O)c(O)c1 was read as NRP1-CendR mod -130, CRFBP-R2 block 0, Myeloid diff 2 inconclusive, FAS TE block 2 and NadD inh 40*.
Screening CN(CC(=O)Nc1ccccc1Br)C(=O)CNC(=O)c1ccc(Oc2ccccc2)cc1 returned NRP1-CendR mod 7, CRFBP-R2 block 4, Myeloid diff 2 active, FAS TE block 26 and NadD inh -11.
COc1cc(C(O)c2nc(-c3cc(F)cc(F)c3)cs2)ccc1F (stereo not drawn) was read as NRP1-CendR mod 6, Myeloid diff 2 inactive, FAS TE block 25 and NadD inh 2.
COC(=O)CCC(=O)OC1(C)C(=O)C=C2C=C(C3CC3)N(CCc3ccccn3)C=C2C1=O (stereo not drawn) was read as NRP1-CendR mod 30*, CRFBP-R2 block -3, Myeloid diff 2 inactive, FAS TE block -13 and NadD inh 2.
For S=C(Nc1ccc(Oc2ccccc2)cc1)Nc1cccnc1 the results were NRP1-CendR mod -1, CRFBP-R2 block -3, Myeloid diff 2 inactive, FAS TE block 8 and NadD inh 3.
